Where “and” joins values, the source holds several entries; their conditions need not be identical. Equal entries are not always repeated. The panel holds about 83,000 compounds, 20% with a hit somewhere; the sample as a whole holds those more often.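 Assay: single dose, 48 h. Readout: percent growth (0 = no net growth; negative = cell death). Active: <10.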 Unmarked numbers belong to inactive results. Calls of active or inactive are those of the source.

The assay deals with NCI-H23 lung. Put plainly: NCI-60 one-dose screen, 48 h (100 = growth as untreated, 0 = no growth, -100 = all killed). Conditions: 10 µM unless noted.
For `C=C[C@]1(C)C=C2CC[C@@H]3C(C)(C)C(=O)CC[C@@]3(C)[C@@H]2CC1`, the growth is 104%. Take `CN(C)CC1(C)Cc2ccsc2C1O` (centres undefined): the growth is 106% and 109%. In the case of `CCN(CC)/C([O-])=c1\cccc\c1=C1\N=C(c2ccccc2)N=C1[n+]1ccc(-c2ccccc2)cc1`, the growth is 103%. On to `Cc1oc2c(Cc3ccc(NC(=O)c4ccc(Cl)cc4)cc3)ncnc2c1C(=O)NO`, for which the growth is 97.2%. With `COc1cc(CNC(=O)CCCC/C=C/C(C)C)ccc1O` the figure was 101%. Regarding `CC1=C2[C@@H](CC1)[C@]1(C)O[C@@](C(C)C)(C[C@H]1OC(=O)CO)[C@H]2OC(=O)C1CC1c1ccccc1` (some centres undefined), the growth was 92.8%. For `O=C1OCC2=C1C(c1cccc(C(F)(F)F)c1)c1cc3c(cc1N2CCO)CCC3` (centres undefined), the growth is 25.7%. With `COc1ccc(/C=N/C2=C(C#N)C(c3ccccc3)c3c(ccc4ccccc34)O2)cc1` (centres undefined), the growth is 36.9%.

`O=C(CCl)N(O)c1ccc(/C=C/c2ccccc2)cc1`: the growth is 70.7% and 74.2%. Regarding `N#C/C(=C\c1ccc(Br)cc1)n1nnc2c(F)cccc21`, the growth was 10.3%.

`O=C(/C=C/c1ccccc1)c1cccs1`: the growth is 94.1% and 105%. With `COc1ccc(Nc2nn3c(SCC(=O)c4ccc(C)cc4)nnc3s2)cc1`, the growth was 91.1%. As to `CN(Cc1ccccc1)c1nc(Cl)c(C2CC(c3ccc4c(c3)OCO4)=NN2c2cc(Cl)cc(Cl)c2)s1` (centres undefined), the growth is 96.2%. With `Cc1nnc(NS(=O)(=O)c2ccc(N=Nc3ccc(N)nc3N)cc2)s1` the figure was 100% and 110%. `CC[C@H](C)[C@H](NC(=O)[C@H](CCCCN)NC(=O)[C@H](CCCCN)NC(=O)[C@@H](NC(=O)[C@@H](NC(=O)[C@@H](N)Cc1cnc[nH]1)[C@@H](C)CC)[C@@H](C)CC)C(=O)N[C@@H](CCCNC(=N)N)C(=O)N[C@H](C(=O)N[C@@H](Cc1c[nH]c2ccccc12)C(=O)N[C@@H](Cc1ccc(O)cc1)C(=O)N[C@@H](CCCNC(=N)N)C(=O)N[C@@H](CCCCN)C(=O)N[C@@H](C)C(=O)N[C@@H](Cc1c[nH]c2ccccc12)C(=O)N[C@@H](Cc1cnc[nH]1)C(=O)N[C@H](C(=O)N[C@@H](CC(C)C)C(=O)NCC(=O)N[C@@H](CCCCN)C(=O)N[C@H](C(N)=O)C(C)C)C(C)C)[C@@H](C)O`: the growth is 17.2%.

Consider `O=S(=O)(Nc1cc(Sc2cccc3cccnc23)c(O)c2ccccc12)c1ccc(F)cc1`, for which the growth was 17.7%. Take `COc1ccc2c(c1)CCNC21C(=O)Nc2c(Br)cc(Br)cc21` (centres undefined): the growth was 98.4%. For `CCCn1nc(C(=O)N2CCCCC2)c2c1CCC(N1CCC(c3ccncc3)CC1)C2` (centres undefined), the growth is 105%. Turning to `C=C1C(=O)O[C@@H]2[C@H]3[C@H](COC(C)=O)[C@@H](OC(C)=O)C[C@H]3C(=C)[C@@H](O)C[C@@H]12`, the growth was 96.2%. As for `CC(=O)N1N=C(c2ccc(F)cc2)CC1c1sc(N(C)Cc2ccccc2)nc1Cl` (centres undefined), the growth is 85.1%. Turning to `O=C(/C=C/c1ccc([N+](=O)[O-])cc1)c1ccccc1`, the growth was 93.2%. With `COc1ccc(C(CC(=O)c2ccc3c(c2)OCO3)C(=O)O)cc1OC` (centres undefined) the figure was 104% and 96.7%. For the compound `CCN1CCN(CC(=O)Nc2nc3ccc(NCc4ccc(C)cc4)cc3s2)CC1`, the growth was 72.6%. Under `Clc1cccc(Nc2ncnc3ccc(-c4cncc(-n5cnnn5)c4)cc23)c1` stands 80%; under `CCc1c2c(nc3ccc(OCc4ccc(B5OC(C)(C)C(C)(C)O5)cc4)cc13)-c1cc3c(c(=O)n1C2)COC(=O)[C@]3(O)CC`, -23.1% (active); under `COc1ccc(/C=N\Nc2nc(SCC(C)C)nc(-c3ccc(OC)cc3)c2C#N)cc1`, 57.2%. In the case of `COc1cc2nc3cc([N+](=O)[O-])ccc3c(NCCNCC(C)(C)O)c2cc1OC`, the growth was -34.1% (active). With `COc1ccc(C(=O)c2ccc(OC)c(OC)c2OC)cc1` the figure was 41.1% and 40.7%. For the compound `N=C1/C(=C2\NC3C=CC=CC3S2)C(c2ccc(Cl)cc2)C2C(=O)N(c3ccccc3)C(=S)N12` (centres undefined), the growth is 97.4%.

In the case of `CC1=CC(C)(C)NC(=S)N1c1ccc(Cl)cc1`, the growth was 101% and 99%. Regarding `Cc1nn(-c2nc(-c3cc4ccccc4oc3=O)cs2)c(C)c1N=Nc1ccccc1`, the growth is 98%. For `Cc1nc(Nc2ncc(C(=O)Nc3c(C)cccc3Cl)s2)cc(N2CCN(CCO)CC2)n1`, the growth was 46.6% and 32.6%. For `COc1ccc(-c2ccc(-c3ccc(C(=N)N)cn3)s2)cc1Cl`, the growth was -57.5% (active). Regarding `CNC(=O)c1cc(Oc2ccc3nc(NC(=O)Nc4ccc(C(F)(F)F)cc4)sc3c2)ccn1`, the growth is 63.4%. For the compound `COc1ccc(CCNC(=O)COc2cc3c(Nc4ccc(F)c(Cl)c4)ncnc3cc2OC)cc1OC`, the growth is 92.5%.

With `Cc1ccc(S(=O)(=O)Nc2cc(Sc3ccccc3)c(O)c3ccccc23)cc1`, the growth was 58%. Take `Nc1nc(Nc2cccnc2)sc1C(=O)c1ccccc1F`: the growth was 37.9%. Take `O=C(Cn1cc(CN2CCN(c3ccnc4cc(Cl)ccc34)CC2)nn1)Nc1cccc([N+](=O)[O-])c1`: the growth is 99.1%.

Regarding `CCOc1nc(-c2ccccc2)cc2c(O)c(C(=O)N/N=C/c3ccc(N(C)C)cc3)[nH]c(=O)c12`, the growth was 107%.

For the origin of these results see PubChem BioAssay (NCI).
